Bioassay records from PubChem.
CSC inhib = blocks cancer stem cells; cancer stem cell-like cells viability, luminescence; inhibition, % at 7.5 µM; 300,000 tested, 1.1% active; AID 2717; in the data active = inhibition above about 75%; tested in HMLE shEcad cells
Mdm2 MdmX PPI = disrupts the human Mdm2-MdmX interaction. SaOS-2 split-luciferase Mdm2/MdmX complementation, luminescence. inhibition, % at 8 µM. 330,000 tested, 3% active. AID 485346;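 active = inhibition of at least 50% at 8 µM in the primary screen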
Target sequence (O15151 whole entry, looked up): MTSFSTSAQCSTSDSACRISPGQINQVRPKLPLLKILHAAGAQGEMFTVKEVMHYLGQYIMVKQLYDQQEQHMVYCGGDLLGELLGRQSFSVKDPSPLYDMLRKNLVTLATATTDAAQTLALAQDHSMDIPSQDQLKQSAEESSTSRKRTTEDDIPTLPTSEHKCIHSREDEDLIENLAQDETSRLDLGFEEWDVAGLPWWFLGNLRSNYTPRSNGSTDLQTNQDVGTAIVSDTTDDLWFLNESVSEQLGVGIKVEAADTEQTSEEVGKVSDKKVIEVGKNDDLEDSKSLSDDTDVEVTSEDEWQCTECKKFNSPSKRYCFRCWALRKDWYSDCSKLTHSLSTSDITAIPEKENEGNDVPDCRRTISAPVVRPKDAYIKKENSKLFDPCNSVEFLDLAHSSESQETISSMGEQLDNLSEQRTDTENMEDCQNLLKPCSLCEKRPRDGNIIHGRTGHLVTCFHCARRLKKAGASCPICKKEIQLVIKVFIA
Target sequence (Q00987 whole entry, looked up): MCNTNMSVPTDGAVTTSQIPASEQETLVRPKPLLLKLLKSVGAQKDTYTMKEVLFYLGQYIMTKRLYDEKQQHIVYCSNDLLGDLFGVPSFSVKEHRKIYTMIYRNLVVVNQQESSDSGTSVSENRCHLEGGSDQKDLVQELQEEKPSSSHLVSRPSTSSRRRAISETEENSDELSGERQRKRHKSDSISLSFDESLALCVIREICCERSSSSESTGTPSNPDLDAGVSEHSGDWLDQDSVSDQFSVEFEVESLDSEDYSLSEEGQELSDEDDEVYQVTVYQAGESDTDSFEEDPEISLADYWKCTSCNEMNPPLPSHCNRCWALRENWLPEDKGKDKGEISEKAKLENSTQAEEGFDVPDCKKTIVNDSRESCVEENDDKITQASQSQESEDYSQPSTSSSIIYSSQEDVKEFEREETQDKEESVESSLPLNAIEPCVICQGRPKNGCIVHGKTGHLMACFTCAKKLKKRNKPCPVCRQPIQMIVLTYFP
Calb FLC = C. albicans growth modulation with fluconazole; C. albicans CaCi-2 (fluconazole-resistant clinical isolate) + fluconazole, Alamar Blue growth, 48 h; growth inhibition, % (test concentration not listed); 300,000 tested, 0.57% active;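 active = growth inhibition above about 58% in most replicates, limit read from the data, passing the limit was not always enough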;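 also: all wells also contain fluconazole at 8 µg/ml as a sub-toxic cotreatment; 0% = median of DMSO wells and 100% = median of geldanamycin control wells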
SKKanGAS inh = inhibitors of SKKanGAS S. pyogenes growth in kanamycin (SK-promoter or general growth effect) | BacTiter-Glo, 6 h | inhibition, % at 7.5 µM | 300,000 tested, 1.3% active;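 active = mean replicate score, as percent of positive control median, at least 50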;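 also: strain carries kanamycin resistance gene driven by streptokinase promoter and grows in 40 µg/ml kanamycin; loss of luminescence reflects streptokinase promoter inhibition or plain growth inhibition; 0% = median of DMSO wells and 100% = positive control at its reference dose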
MPTP block = inhibitors of mitochondrial permeability transition pore; isolated mouse mitochondria, Ca2+ swelling absorbance, 30 min; inhibition, % at 10 µM; 360,000 tested, 1.4% active;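 active = inhibition of 50% or more, scaled per plate between neutral and stimulator controls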;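 also: 0% = DMSO wells given calcium and 100% = 1 mM EGTA wells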
Beta apoptosis = beta cell apoptosis inhibition; 300,000 tested, 0.8% active; AID 435005; INS-1E cytokine-induced death, ATP luminescence, 48 h; percent of positive-control rescue, neutral wells zero; protection from apoptosis, % (test concentration not listed);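 active = Every replicate reaches about 75%, or at least half do and their mean reaches it too, limit read from the data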;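 also: 0% = cytokine-treated negative control wells and 100% = positive control rescue; higher means more ATP so stronger rescue from cytokine killing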
The depositor's hits bear a star; ? = inconclusive; · = no result shown. This is a sample that favours compounds with a hit; in the whole collection about 5.4% have one here.

SMILES	CSC inhib	Mdm2 MdmX PPI	Calb FLC	SKKanGAS inh	MPTP block	Beta apoptosis
O=C(NC(Cc1ccccc1)C(=O)NCc1ccccn1)c1ccco1 (configuration not stated)	·	-16	103*	-4	1	1
C=CCOC(=O)C1=C(C)NC(SCC)=C(C#N)C1c1ccc(Cl)cc1 (configuration not stated)	40	18	3	76*	4	0
CS(=O)(=O)Nc1ccc(F)cc1	·	·	·	·	0	·
OC(CNCCc1ccc(C(F)(F)F)cc1)COc1cccc2ccccc12 (configuration not stated)	96*	42	-7	25	1	69
COc1cc(-c2nc3ccc(C)cn3c2NCc2ccccc2)ccc1SC1CCCCC1	29	49	4	32	6	110*
CCC(C)n1ncn(-c2ccc(N3CCN(c4ccc(O)cc4)CC3)cc2)c1=O (configuration not stated)	104*	-6	5	1	1	3
N#CC1(C#N)CC(C=O)=C(N)C1(C#N)CC(=O)c1ccc(F)cc1 (configuration not stated)	-3	2	-5	6	1	-3
CCCCCCN[C@H]1CCC2C3CC=C4C[C@@H](O)CC[C@]4(C)C3CC[C@@]21C (some centres not stated)	62	35	·	·	25	8
CCCN(c1nc(C)cc(OC)n1)S(=O)(=O)c1ccccc1	26	25	-7	4	1	0
O=c1c2cc(Br)ccc2nc(-c2ccc([N+](=O)[O-])cc2)n1O	-2	44	110*	15	-5	-2
S=C1NC[C@H](CC2CCCCC2)N1CCCCC1CCCCC1	-27	22	-5	76*	-3	3
Cc1ccc(C(=O)NC(=S)NNC(=O)c2ccccc2[N+](=O)[O-])cc1	-8	-1	114*	·	-2	4
O=C(c1cc(N2C(=O)C3C4CCC(C4)C3C2=O)ccc1Cl)N1CCN(c2ccccc2)CC1 (configuration not stated)	-13	0	0	-5	0	8
COc1cc(OC)cc(-c2cc3ccc(OC)cc3cn2)c1	94*	-147	·	·	0	36
Cc1c(C(=O)O)sc(S(=O)(=O)N2CCN(C(=O)Cc3ccccc3Cl)CC2)c1C(=O)O	-7	20	·	·	-1	1
O=C(N/N=C/c1ccc(O)cc1O)/C(=C/c1ccccc1)CCO	97*	48	-7	29	-2	85*
Cc1ccc(C(=O)NC(=S)NNC(=O)c2ccccc2O)cc1	59	37	-8	102*	5	23
O=C(O)CNC(=S)NCc1ccccc1	-3	3	-19	2	0	-2
Cc1cc(C)n2c(SCC(=O)N(C)C3CCS(=O)(=O)C3)nnc2n1 (configuration not stated)	·	-2	1	0	-1	-5
Cc1cc(C)c(OCC(=O)Nc2ccccc2N2CCCCC2)c(C)c1	-6	20	0	80*	5	8
[O-]/[N+](=C/c1ccc(F)cc1)c1ccc(Cl)cc1	-9	-29	0	-3	0	6
c1ccc(OCCCCn2cnc3ccccc32)cc1	-8	18	25	17	0	3
CCN(c1ccccc1)S(=O)(=O)c1ccc(C(=O)Nc2nnc(C3CC3)o2)cc1	32	39	79*	78*	0	3
O=C(Nc1ccc2cn[nH]c2c1)c1c(Cl)cccc1Cl	-8	-1	5	10	-1	·
COc1cc(OC)c(OC)cc1CNC(=O)c1cc(S(=O)(=O)N(C)c2ccccc2OC)ccc1C	·	·	·	·	3	·
SMILES	CSC inhib	Mdm2 MdmX PPI	Calb FLC	SKKanGAS inh	MPTP block	Beta apoptosis
CCOC(=O)C1CCCN(C(=O)c2cc(Nc3ccc(OC)cc3)nc3ccccc23)C1 (configuration not stated)	-12	44	14	6	6	2
CN1CCN(CCCNC(=O)c2ccc(/C=C3/Sc4ccccc4N(Cc4cccc(Cl)c4)C3=O)cc2)CC1	·	·	20	35	-2	·
CC(C)CCN1C(=O)CSCC1(C)C(=O)NCc1ccccc1 (configuration not stated)	·	·	·	·	0	·
O=C(Cc1ccc(S(=O)(=O)N2CCOCC2)s1)N1CCN(S(=O)(=O)c2cccc([N+](=O)[O-])c2)CC1	-7	16	-7	0	0	0
O=C1C=CC(=O)N1CCCCCCN1C(=O)C=CC1=O	102*	·	·	·	·	65
COc1ccccc1NC(=O)Nc1nc(CC(=O)Nc2ccc(F)cc2)cs1	-14	-3	-2	14	3	4
O=C(CCS(=O)(=O)Cc1ccccc1)Nc1nnc(C(F)(F)F)s1	·	7	83*	0	0	-4
COc1ccc(C2CC(O)(c3ccccc3)Oc3cc(OC)cc(OC)c32)cc1 (configuration not stated)	·	9	11	-3	1	·
Cc1ccc(-c2nc(N)c3c(-c4ccc(C)cc4)nn(C(C)(C)C)c3n2)cc1	-7	9	-5	-8	1	-1
S=C1NC[C@H](Cc2ccccc2)N1CCCCC1CCCCC1	136*	-25	-22	16	-1	-11
CC(=O)OCC1=C(C(=O)O)N2C(=O)C(NC(=O)Cn3nc(C(F)F)c(Cl)c3C)C2SC1 (configuration not stated)	-5	8	-24	109*	-1	-5
CCN(CC(=O)Nc1ccc(NC(C)=O)cc1)C(=O)/C=C/c1cn(-c2ccccc2)nc1-c1cccs1	7	48	12	8	-2	8
CC(C)=CCc1c2c(c3occ(-c4ccc(O)cc4)c(=O)c3c1O)C=CC(C)(C)O2	-15	-10	-1	111*	21	14
CCCCNc1c(-c2ccc(-c3ccc(C(C)=O)cc3)c(OC)c2)nc2cnccn12	10	10	-3	64*	0	8
Cn1c(Oc2ccccc2NCc2cc(Br)ccc2O)cc(=O)n(C)c1=O	16	14	-2	59*	10	10
COc1ccc(-c2nc(-c3ccncc3)no2)cc1OC	-1	-26	102*	0	0	-2
FC(F)(F)c1cc(N2CCNCC2)c2ccccc2n1	-6	13	1	-2	-1	-4
CCc1ccc(-c2nc(CN3CCC(C(=O)N4CCN(c5ccccn5)CC4)CC3)c(C)o2)cc1	·	27	·	·	1	1
CCc1cc(-c2n[nH]c(C)c2-c2ccccc2Cl)c(O)cc1OC	103*	10	86*	?	1	13
O=C(CCCc1nc2ccccc2s1)Nc1nccs1	1	-8	-5	14	0	·
